The record followed here is PubChem BioAssay AID1347416 (National Center for Advancing Translational Sciences (NCATS), 2020).

The whole screen tested about 4,100 compounds, of which about 1,600 (39%) were called active. About 25% were inconclusive and are not listed. This is one part of the list. Unmarked numbers belong to inactive results. Calls follow the shape of the dose curve; as a rule, active = well fitted inhibition curve with a large enough effect; inconclusive = small, poorly fitted or top-dose-only effect; inactive = no such curve, though single readings can be large or run the other way.
% is scaled to controls: 0 for no effect and ±100 for the full control effect; potency is read from the fitted curve at half-maximal effect.

This test in a line: qHTS Validation assay for Inhibitors of Plasmodium falciparum Dd2 growth in vitro. Also: nearly all actives have a fitted effect of over 70% in size. The settings on record: P. falciparum Dd2 in RBCs, SYBR Green growth, 72 h; series mostly up to 28.7 µM; activity change, negative = inhibition: at the top concentration. Put shortly: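 P. falciparum Dd2-infected red blood cells (2.5% hematocrit, 0.3% parasitemia) grown 72 h at 37 °C under 5% O2 with compounds in a titration, 29 uM to 0.5 nM final. Growth read as SYBR Green-1 fluorescence after ~16 h lysis; artesunate 300 nM as positive control.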
With `COc1ccc(-n2nc3ccc(N)cc3n2)cc1Cl`, the “activity change, negative = inhibition” value was -26.8%.

On to `Cc1nn(C(=O)CCCC(=O)N2CCCC2c2nc(C3CCOCC3)no2)c2ccccc12` (stereo not given), for which the “activity change, negative = inhibition” value is 0%.

`CS(=O)(=O)N1CCC(OC2CCN(C(=O)Nc3cc(F)ccc3F)CC2)CC1`: the “activity change, negative = inhibition” value is 11.4%.

On to `CC(=O)N1CCC(Cc2ncc(C)n2CC2CC2)C1` (stereo not given), for which the “activity change, negative = inhibition” value was 13.1%.

On to `COc1ccc(-c2noc(CCCC(=O)N3CCCC3c3nc(C4CCOCC4)no3)n2)cc1OC` (stereo not given), for which the “activity change, negative = inhibition” value was -2.3%.

For the compound `Cc1cc(C(=O)Nc2cc(C)n(Cc3ccc(Cl)cc3)n2)no1`, the “activity change, negative = inhibition” value was -24.4%.

Turning to `CN(C)CCCNc1cc(N2CCN(C3CCCCC3)CC2)c2noc3c2c1C(=O)c1ccccc1-3`, the Potency is 1.33 µM (active).

As for `O=C(N/N=C/c1ccccn1)c1ccccc1`, the “activity change, negative = inhibition” value was -1.81%.

On to `CC(C)(C)c1ccc(-c2noc(-c3ncn4c3COC(c3ccc(F)cc3)C4)n2)cc1` (stereo not given), for which the Potency is 15 µM (active).

Take `CCC(Oc1ccccc1)C(=O)Nc1cc(C(F)(F)F)ccc1N1CCOCC1` (stereo not given): the Potency was 7.5 µM (active).

On to `COC(=O)[C@H]1[C@H]2C[C@@H]3c4[nH]c5cc(OC)ccc5c4CCN3C[C@H]2C[C@@H](OC(=O)/C=C/c2cc(OC)c(OC)c(OC)c2)[C@@H]1OC`, for which the Potency was 5.31 µM (active).

Regarding `O=C(CN(C(=O)c1cccc([N+](=O)[O-])c1)C1CCCCC1)Nc1ccc(Cl)c([N+](=O)[O-])c1`, the Potency is 13.3 µM (active).

On to `CN1CCNc2nc(COc3ccc(Oc4ccccc4)cc3)n(Cc3ccccc3)c2C1=O`, for which the “activity change, negative = inhibition” value is -10.4%.

Regarding `COc1ccc2c(c1OC)C(=O)OC2CC(=O)c1ccc(O)cc1` (stereo not given), the “activity change, negative = inhibition” value was 14.8%.

Take `CCOc1cc(C(=O)N2CCC(CC3CC(c4cccc(Br)c4)=NO3)(C(=O)NCC3CCCCC3)CC2)cc(OCC)c1OCC` (stereo not given): the Potency was 1.68 µM (active).

With `Cn1c(=O)[nH]c2nnc(-c3ccc(Cl)c(Cl)c3)nc2c1=O`, the Potency was 8.41 µM (active).

Turning to `O=C(NCc1ccccc1)N1CCC(c2nc(C3CCOCC3)no2)CC1`, the “activity change, negative = inhibition” value is 13%.

As to `Cc1nc(-c2ccccc2)n(CC(=O)Nc2ccc(Cl)cc2)c(=O)c1CCO`, the Potency is 16.8 µM (active).

For `CC(C)(C)c1ccc(N2C(=O)CSC2c2cccnc2)cc1` (stereo not given), the “activity change, negative = inhibition” value is -11.4%.

As to `CCC(=O)N(C1=C(NC(C)C)C(=O)c2ccccc2C1=O)C(C)C`, the Potency is 2.37 µM (active).

On to `Cc1ccc2nc(CCc3ccc(N)cc3)[nH]c2c1`, for which the “activity change, negative = inhibition” value is 19.4%.

Consider `CC1=C[C@@H](CNC(C)C)[C@H](C(C)C)C[C@H]1Cc1nnc(-c2ccc(C)cc2)o1`, for which the Potency is 13.7 µM (active).

Take `COc1ccc(CCNC(=O)CC(c2ccccc2OC)c2c[nH]c3ccccc23)cc1OC` (stereo not given): the Potency was 13.3 µM (active).

`COc1ccccc1CC(=O)N1CCC2(CC1)N=C(c1cccc(Br)c1)NO2`: the “activity change, negative = inhibition” value was -7.17%.

`CCOC(=O)C1=Nc2ccccc2C1=[N+]=[N-]`: the Potency was 4.22 µM (active).

Take `COc1ccc(Oc2c(C(F)(F)F)oc3c(CN4CCCC(C)C4)c(O)ccc3c2=O)cc1` (stereo not given): the Potency is 2.37 µM (active).

For `COc1cccc(NC(=O)CSc2nc3cc(OC)c(OC)cc3c3nc(-c4ccccc4)nn23)c1`, the “activity change, negative = inhibition” value is 42.6%.

On to `O=c1[nH]c(N2CCOCC2)nc2c1CCN(Cc1ccc(Cl)cc1F)CC2`, for which the Potency was 3.35 µM (active).

As to `CCOC(=O)C1CCN(c2cc(=O)n(-c3ccccc3Cl)c(=O)[nH]2)CC1`, the Potency was 8.41 µM (active).

As for `O=C1NCc2ccccc2CC12CCN(Cc1ccccc1F)CC2`, the “activity change, negative = inhibition” value is 9.53%.

For the compound `Cc1nn(-c2cccc(Br)c2)c(C)c1[C@@H]1C=C[C@@H](NC(=O)c2cccs2)C1`, the “activity change, negative = inhibition” value was -11.6%.

As to `COC1CCOC2(CCN(C(=O)CCn3nc(C)cc3C)CC2)C1` (stereo not given), the “activity change, negative = inhibition” value is 14%.

`COc1ccc(CN(C)C2CCc3nn(C)c(=O)n3CC2)cc1Cn1cccn1` (stereo not given): the “activity change, negative = inhibition” value was 12.6%.

`Cc1nc(-c2cccc(Cl)c2)n(CC(=O)Nc2ccc(C(F)(F)F)cc2)c(=O)c1CCO`: the Potency is 13.3 µM (active).

Turning to `COc1ccc(CCNC(=O)CCn2c(=O)c3ccccc3n(Cc3cc(C)ccc3C)c2=O)cc1OC`, the “activity change, negative = inhibition” value is 10.4%.

For the compound `CCCc1noc(-c2cccn3c(CNC(=O)c4ccccc4OCC)nnc23)n1`, the “activity change, negative = inhibition” value is -8.26%.

Consider `CN(C)C(=O)c1cccnc1OC1CCN(CCc2ccccc2)CC1`, for which the “activity change, negative = inhibition” value was -4.1%.

Turning to `CC(C)CN1CCN(C(=O)CCC[C@@H]2[C@H]3CCCN4CCC[C@@H](CN2Cc2cccnc2)[C@@H]34)CC1`, the “activity change, negative = inhibition” value is -17%.

Take `Cc1nnc(-c2cc(Nc3cccc(N(C)C)c3)ccn2)n1Cc1ccccc1`: the “activity change, negative = inhibition” value was -11% [at 43.1 µM].

With `CCCc1cc(=O)oc2cc(C)cc(OCC(=O)Nc3ccccn3)c12`, the Potency was 2.11 µM (active).

As for `Cc1nn(C)c(C)c1CCC(=O)N1CCC(Cc2noc(-c3ccc(F)cc3)n2)C1` (stereo not given), the “activity change, negative = inhibition” value is 0.419%.

Consider `Cc1cnc(C(=O)N[C@@H]2CCC[C@@H]2C(=O)N2CCC(Cc3ccccc3)CC2)cn1`, for which the “activity change, negative = inhibition” value was -11.4%.

As to `COc1cccc(-c2ccc3c(n2)CNC(=O)CO3)c1`, the “activity change, negative = inhibition” value was -22.2% [at 57.5 µM].

`Cc1ccc(C2Cn3cnc(C(=O)N4CCC(C(=O)NCc5ccco5)CC4)c3CO2)cc1` (stereo not given): the “activity change, negative = inhibition” value was -7.92%.

Regarding `O=C(c1ccccc1F)N1CCCC2(C1)NC(=O)N(Cc1cccc(Cl)c1)C2=O` (stereo not given), the “activity change, negative = inhibition” value was -0.29%.

As for `N#CC1CCN(C(=O)c2nc(-c3cccc(C(F)(F)F)c3)c3cnccn23)CC1`, the Potency was 16.8 µM (active).

On to `CCOc1ccc(CC(=O)N2CCC[C@H]2c2nc(-c3ccc(C)cc3)no2)cc1`, for which the “activity change, negative = inhibition” value was 22.8%.

On to `CCn1ccc2sc(C)c(C(=O)N3CCC(Cc4ccccc4)CC3)c2c1=O`, for which the “activity change, negative = inhibition” value was 1.55%.

Turning to `CCc1cc(=O)oc2cc(C)cc(OCC(=O)NCC(O)c3ccccc3)c12` (stereo not given), the Potency is 6.68 µM (active).

Turning to `O=C(Nc1ccc2c(N3CCOCC3)ncnc2c1)c1cccc(Cl)c1`, the Potency is 4.73 µM (active).

For the compound `COc1ccc(C(O)(CCC(C)C)C(CN2CCOCC2)c2ccc(Cl)cc2)cc1` (stereo not given), the Potency is 6.68 µM (active).

For the compound `COc1ccccc1C(=O)NC1CCCN(c2cc(-c3ccc(F)cc3)[nH]n2)C1` (stereo not given), the “activity change, negative = inhibition” value is -3.49%.

In the case of `NC(=O)c1ccccc1OCC(=O)N1CC(CNC(=O)Nc2ccccc2)C2(C1)CN(c1ccccc1)C2` (stereo not given), the “activity change, negative = inhibition” value was -14.4%.

Take `Cc1cn2nc(C(=O)NCc3ccccc3F)cc2c(N(C)Cc2ccccc2)n1`: the “activity change, negative = inhibition” value was -11.1%.

For `CCC1=Nc2cc(C(=O)NCc3ccco3)ccc2Sc2ccc(C)cc21`, the Potency was 8.41 µM (active).

Regarding `CC(C)C(=O)NC(c1ccc([N+](=O)[O-])cc1)c1c(O)ccc2ccccc12` (stereo not given), the Potency was 13.3 µM (active).

For the compound `Cc1ccc(NC(=O)Cn2cccc2-c2nc(-c3ccccc3)no2)c(C)c1`, the “activity change, negative = inhibition” value is 17.6%.

As for `Oc1ccc(-c2ccccc2)cc1CN1CCCCCC1`, the Potency is 0.266 µM (active).

Take `O=C(Nc1ccccc1)N1CCC(N2CC(OCC3CC3)C23CCOCC3)CC1` (stereo not given): the “activity change, negative = inhibition” value is -22.8%.

With `Cc1cccn2c(=O)c3cc(C(=O)NCCc4ccc(S(N)(=O)=O)cc4)n(C)c3nc12`, the “activity change, negative = inhibition” value was 52.4%.

Take `Cc1cc(O)c(-c2cc(C(=O)Nc3ccc(S(=O)(=O)N4CCOCC4)cc3)[nH]n2)cc1C`: the Potency is 1.68 µM (active).

Regarding `Cc1cnc(CC2CCN(S(=O)(=O)c3ccccc3)CC2)n1Cc1ccccc1`, the Potency is 5.31 µM (active).

With `COc1ccc(S(=O)(=O)N2CCC3(CC2)OCCN3S(=O)(=O)c2c(C)cc(C)cc2C)cc1`, the Potency is 2.66 µM (active).

As to `COc1ccc(CCNc2ncnc3c2cnn3-c2ccc(F)cc2)cc1`, the “activity change, negative = inhibition” value was 22.9%.

Regarding `CC1=C[C@@H](CN2CCCC2)[C@H](C(C)C)C[C@H]1Cc1nnc(-c2ccc([N+](=O)[O-])cc2)o1`, the Potency is 3.85 µM (active).

For `Cc1cc(Cl)c(S(=O)(=O)N2CCN(c3ccccn3)CC2)cc1OCC(=O)NC1CCCCC1`, the Potency is 0.668 µM (active).

Take `COc1ccc(C2c3[nH]c4ccccc4c3C[C@H]3C(=O)N(C4CCN(Cc5ccccc5)CC4)CC(=O)N23)c(OC)c1` (stereo not given in full): the Potency is 2.37 µM (active).

Consider `CC(C)(C)c1ccc(C(=O)N2CCCC(c3nc4c(nnn4Cc4cccc(F)c4)c(=O)[nH]3)C2)cc1` (stereo not given), for which the Potency was 16.8 µM (active).

`Cc1ccc(S(=O)(=O)c2nnn3c2nc(N2CCN(c4ccccn4)CC2)c2ccccc23)cc1`: the Potency was 7.5 µM (active).

For `Cc1ccc(-n2ncc3c(NCc4ccco4)ncnc32)cc1C`, the Potency is 15 µM (active).

For the compound `COc1ccc(CN2CCC(CO)(CCCc3ccccc3)CC2)c(Cl)c1OC`, the Potency is 8.41 µM (active).

`O=C(Nc1ccc(Cl)cc1)c1nc2c(o1)CCN(Cc1ccc(F)cc1F)CC2`: the “activity change, negative = inhibition” value is -4.48% [at 43.1 µM].

Regarding `CCOC(=O)c1c(CN2CCN(CCO)CC2)n(-c2ccccc2)c2cc(Br)c(O)cc12`, the Potency is 5.96 µM (active).

As for `CCCC(=O)NCCc1noc(-c2ccccc2)n1`, the “activity change, negative = inhibition” value was 30.7%.

Regarding `O=C(NCC12CCC=C1N(CC1CC1)C(=O)CC2)Nc1cccc(F)c1` (stereo not given), the “activity change, negative = inhibition” value is 3.63%.

Regarding `COc1ccc(OC)c(S(=O)(=O)Nc2ccc(O)c3ccccc23)c1`, the Potency is 8.41 µM (active).

`O=C(NC1CCCC1)c1ccc(OC2CCN(CCCC(F)(F)F)CC2)c(Cl)c1`: the Potency is 9.44 µM (active).

On to `COCCn1c(C)cnc1CC1CCN(C(=O)Nc2ccccc2F)C1` (stereo not given), for which the “activity change, negative = inhibition” value was 13.6%.

`Cc1ccccc1OCCSc1nc2ccc(NC(=O)c3cccs3)cc2s1`: the Potency was 5.31 µM (active).

For the compound `O=C1CC(c2ccccc2)N(Cc2ccncc2)CCCN(S(=O)(=O)c2cccs2)CCN1` (stereo not given), the Potency is 6.68 µM (active).

Take `COc1ccc2cc1Nc1ccc(cc1)C[C@H](NCc1ccc(C)o1)C(=O)N(C)[C@@H](C(=O)NCc1ccccc1)C2`: the Potency was 5.31 µM (active).

Consider `CC1CCCCN1CCCNC(=O)c1ccc2c(c1)sc1nc(-c3ccc(F)cc3)cn12` (stereo not given), for which the Potency was 1.88 µM (active).

For the compound `Cc1cccc(C)c1-c1nc(C(=O)NCc2ccc(F)cc2)n2ccccc12`, the “activity change, negative = inhibition” value was -24.8%.

`CCC(C)(C)n1nnnc1C(c1ccccc1OC)N1CCN(C(=O)c2ccco2)CC1` (stereo not given): the Potency is 15 µM (active).

`CCc1ccc(N2CC(c3noc(-c4nccc5ccccc45)n3)CC2=O)cc1` (stereo not given): the “activity change, negative = inhibition” value is 9.68%.

For the compound `C=C(C)COc1ccc(-c2[nH]ncc2-c2ccc(OC)c(OC)c2)c(O)c1`, the Potency is 6.68 µM (active).

With `CCN1CCN(Cc2ccc(NC(=O)c3ccc(C)c(NC(=O)C4=NN(c5ccccc5)C(=O)C4)c3)cc2C(F)(F)F)CC1`, the Potency was 8.41 µM (active).

For the compound `O=C(NC(c1ccc(Cl)cc1)c1cc(Cl)c2cccnc2c1O)c1cccnc1` (stereo not given), the Potency is 5.96 µM (active).

`CC(C)c1ccc(-c2noc(SCC(=O)N(C)c3ccc(F)cc3)n2)cc1`: the Potency was 0.944 µM (active).

In the case of `CCCn1c2c(c(=N)c3c1CCC3)CCCC2`, the Potency was 10.6 µM (active).
